Screening data (PubChem BioAssay)
This is a sample that favours compounds with a hit; in the whole collection about 6.7% have one here.
MCF10A rereplic: induces DNA re-replication in MCF 10a normal breast cells; MCF 10A DNA re-replication, Hoechst nuclear intensity, 48 h; Potency, µM (top dose mostly 46.1 µM), actives largely listed as activators; 350,000 tested, 2.9% active; AID 624296; further: nearly all actives have a fitted effect of over 50% in size
KB-V1 cytotox: KB-V1 MDR subline cytotoxicity. KB-V1 MDR cells viability, CellTiter-Glo, 72 h. Potency, µM (series often up to 46.1 µM), usual class: cytotoxic. 400,000 tested, 3.4% active. AID 1347076; further: nearly all actives have a fitted effect of over 60% in size
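In this primary screen, KB-V1 cells overexpressing P-gp are incubated with library compounds (lowest to highest concentration) for 72 h at 37 degrees C before a luminescent ATP viability read.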
PINK1 expr mod: modulators of PINK1 expression; PINK1 immunofluorescence, high-content cytometry, 24 h; Potency, µM (highest dose often 76.6 µM), actives largely listed as activators; 410,000 tested, 0.2% active; active means well fitted activation curve with a large enough effect; inconclusive means small, poorly fitted or top-dose-only effect; cell line not stated here; further: nearly all actives have a fitted effect of over 65% in size
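Measures PINK1 amount and localization on or inside mitochondria by immunofluorescence. Stable cells get compounds at 5 concentrations for 24 hours before fixation and staining; CCCP controls included.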
SW480 rereplic: inducers of DNA re-replication in SW480 colon cancer cells; Potency, µM (doses to about 46.1 µM), most hits filed as activators; AID 624297; SW480 DNA re-replication, Hoechst DNA content imaging, 48 h; 340,000 tested, 1.8% active; further: nearly all actives have a fitted effect of over 55% in size
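Image-based DNA-content assay: after two days of treatment, nuclei were labelled with the DNA dye Hoechst and imaged, and hits were compounds raising the count of nuclei showing high fluorescence intensity.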
KB-3-1 tox: kills parental KB-3-1 adenocarcinoma cells; KB-3-1 viability, CellTiter-Glo ATP luminescence, 72 h; Potency, µM (highest dose often 46.1 µM), hits mostly cytotoxic; 400,000 tested, 1.4% active; further: nearly all actives have a fitted effect of over 60% in size
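KB-3-1 cells, DMEM (no phenol red) + 10% FBS; compound by pin transfer, 72 h, 37 °C. Readout: CellTiter-Glo luminescence after 10 min. Data normalized, curve-fitted.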
A number is an active result; – = inactive; ? = inconclusive; · = no result shown; [ ] = dose if it differs, or a comment. Unless noted, the call rests on the fitted dose curve; in most records, active means well fitted curve in the direction sought with a large enough effect; inconclusive means small, poorly fitted or top-dose-only effect, or another doubt; inactive means no such curve, though single readings can be large; an effect the other way counts as inactive or inconclusive.

SMILES	MCF10A rereplic	KB-V1 cytotox	PINK1 expr mod	SW480 rereplic	KB-3-1 tox
Cc1nc(SCC(=O)c2cc3ccccc3oc2=O)c(C#N)c(-c2cccs2)c1C(=O)Nc1ccccc1	–	–	40µM	?	–
O=c1oc2ccc3ccccc3c2cc1-c1nnc(Nc2ccc(F)cc2)s1	·	·	–	·	·
O=C(c1cccc(S(=O)(=O)N2CCCCCC2)c1)N1CCN(c2ccccc2F)CC1	–	?	–	–	–
COc1ccc(/C=N/NC(=S)NCc2ccccc2)cc1OC	–	21µM	–	–	–
Cc1ccc2oc(C(=O)N3CCC(O)(c4ccccc4)CC3)c(C)c2c1	–	–	–	–	–
CC1=C(c2ccc(C)c(C)c2)S(=O)(=O)N(Cc2ccc(C(=O)NC(C)c3ccccc3)cc2)C1=O (configuration not stated)	·	–	–	·	–
Oc1cccc(O)c1O	–	·	·	–	·
COCC(=O)Nc1cc(C(=O)N2CCc3sccc3C2)c2c(c1)nc(-c1ccncc1)n2C	·	·	–	·	·
O=C(CSc1nnc(C2CC2)n1C1CC1)N1CCN(c2ccc(O)cc2)CC1	·	–	–	·	–
O=C(O)c1ccc(NC(=O)c2ccc(Cl)c(S(=O)(=O)N3CCCCCC3)c2)cc1	·	–	–	·	–
O=C(COC(=O)C1CC2C=CC1C2)Nc1ccc([N+](=O)[O-])cc1 (configuration not stated)	–	–	–	–	–
CSc1nnc(NC(=O)c2nc(S(=O)(=O)Cc3cccc(C)c3)ncc2Cl)s1	2.06µM	?	–	–	16.4µM
COCc1ccc(CN2CCOc3c(cc(-c4cc(C)c5cccc(OC)c5n4)cc3OC)C2)o1	·	·	–	·	·
Cc1cc(C)cc(NC(=O)Nc2ccc(-n3ccc(C(F)(F)F)n3)cc2)c1	21µM	–	?	?	–
Cc1ccc(NC(=O)CSCC(=O)N(C)Cc2ccc(Cl)c(Cl)c2)cc1	–	18.4µM	–	–	–
Cc1ccc(NNC(=O)c2cc(C(C)(C)C)nn2Cc2ccccc2)cc1	?	–	–	–	12µM
COc1ccc(-c2sc(C(=O)c3ccc(Cl)cc3Cl)cc2CC(=O)O)cc1	12µM	?	–	–	?
CCCSc1nnc(NC(=O)Nc2ccc(F)cc2)s1	?	?	14.1µM	–	25.9µM
CCOC(=O)c1ccccc1NC(=O)c1cc2ccc3cccnc3c2[nH]1	·	·	–	·	·
O=C(NC1CCCCCC1)C1c2ccccc2C(=O)N1Cc1cccnc1 (configuration not stated)	–	12µM	–	–	–
Cc1ccc(OCc2cc(C(=O)N(C)Cc3nccn3C)no2)cc1C	–	–	–	?	–
C=C1C(=O)c2sccc2C(c2ccc(OC)c(OC)c2)C1COC(C)=O (configuration not stated)	–	?	–	?	?
O=C(/C=C/c1cccc([N+](=O)[O-])c1)c1ccco1	–	–	–	?	–
COc1ccc(/C(C)=N/NC(=O)c2cc(-c3cccnc3)nc3ccccc23)cc1	–	–	–	–	–
COc1ccccc1-c1cc(NC=O)c2ncc(-c3ccc(F)cc3)n2c1	·	9.2µM	–	·	16.4µM
SMILES	MCF10A rereplic	KB-V1 cytotox	PINK1 expr mod	SW480 rereplic	KB-3-1 tox
CS(=O)(=O)Nc1ccc(-c2ccc(/C=C3\SC(N)=NC3=O)o2)cc1	23.1µM	–	–	–	–
Cc1cccc(NC(=O)CSc2cccc3cccnc23)c1C	–	–	–	–	–
O=C(c1cc(F)c(F)cc1Cl)N1CCN(c2ncccn2)CC1	–	–	–	–	–
CC(C)c1ccc2oc(-c3ccc(N)cc3)nc2c1	–	20.6µM	–	–	?
O=C(NNC(=O)C1CCN(S(=O)(=O)c2cccc(C(F)(F)F)c2)CC1)C1CC1	–	–	–	–	–
CCSc1ccccc1C(=O)N1CCCC1	–	–	–	–	–
COc1cc2c(NC3CCN(C(C)C)CC3)nc(N3CCCN(C)CC3)nc2cc1OCCCN1CCCC1	·	?	–	·	?
CCCCCN(C(=O)CCC(=O)OCc1ccc(C(C)C)cc1)c1c(N)n(CCCC)c(=O)[nH]c1=O	23.1µM	–	–	–	–
CCCNC(=O)C1(C)CCCN(Cc2ccccc2N(C)C)C1 (configuration not stated)	·	–	–	·	–
O=C(Nc1cccc([N+](=O)[O-])c1)c1cccc(C(=O)Nc2cccc([N+](=O)[O-])c2)c1	–	–	–	–	–
O=C(CCN1CCCCCC1)c1ccccc1	–	–	–	–	–
CC(=O)c1cc2ccc(O)cc2oc1=O	20.6µM	–	–	18.4µM	–
Cc1cc(C([O-])=C(C(=S)Nc2ccc(F)cc2)[n+]2ccccc2)c(C)n1-c1ccc(F)cc1	–	–	–	–	–
Cc1nc(NC(=O)c2ccccc2)sc1-c1csc(N)n1	16.4µM	?	–	–	3.66µM
CC(C)C[C@@H](CN1CCCC1CN1C(=S)NC[C@@H]1Cc1ccc(O)cc1)N1C[C@H](Cc2ccc(O)cc2)N(CC2CCCCC2)C1=S (some centres not stated)	7.3µM	?	–	?	?
OC(c1ccccc1)C(NCCNCc1ccccc1)c1ccccc1 (configuration not stated)	?	–	–	?	–
CC1COc2ccccc2N1S(=O)(=O)c1ccc(Cl)cc1 (configuration not stated)	20.6µM	–	?	?	–
CCCc1cc(NCCCN2CCOCC2)n2c(nc3ccccc32)c1C#N	21µM	–	–	–[9.22 µM]	–
CC(C)CCNC(=O)CCCOc1cc(=O)n(C)c2ccccc12	?	13µM	–	–	–
O=C(Cc1ccccc1)Nc1c(C(=O)N2CCN(c3ccc(F)cc3)CC2)oc2ccccc12	·	12µM	–	·	–
CCOC(=O)c1c(-c2ccccc2)csc1NC(=O)CCN1CCOCC1	?	?	–	·	–
O=C(CNC(=O)c1ccccc1Cl)OCc1cc(=O)n2nc(C3CC3)sc2n1	·	–	–	·	–
CCOC(=O)[C@]12CCCC=C1N(CCC1=CCCCC1)C(=O)[C@H](CC(=O)NCC13CC4CC(CC(C4)C1)C3)C2	·	18.4µM	·	·	?
O=C(c1ccc(CSc2ccc(Cl)cc2)o1)N1CCOCC1	·	–	–	·	–
Clc1cc(Br)ccc1OCCCn1ccnc1	–	21µM	–	–	?
CCNc1ncc2nc(-c3ccc(F)cc3)c(=O)n(CCC#N)c2n1	·	·	–	·	·
CCC(c1nnnn1-c1ccc2c(c1)OCCO2)N1CCN(c2ccc(F)cc2)CC1 (configuration not stated)	·	10µM	–	·	?
COCc1cc(C)n(CC(=O)Nc2ccc(NC(C)=O)cc2)c(=O)c1C#N	·	–	–	·	–
COc1ccc(C2c3c(ncn(CCCN4CCOCC4)c3=N)Oc3ccc4ccccc4c32)cc1OC (configuration not stated)	–	–	–	18µM	–
